Reference: the supplement of paper PMC8975748
Counter-ions that a name gives are not always drawn.

test system: Saccharomyces cerevisiae BY4741 SeMeCo community; assay: z-score of subpopulation abundance vs DMSO median, subpopulation auxotrophic for HM; higher = larger share of this subpopulation than in DMSO controls; conditions: 10 µM; 24 h; SM minimal medium; subpopulation (auxotrophy): HM
Experimental: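 Fluorescent four-plasmid SeMeCo (self-establishing metabolically cooperating S. cerevisiae BY4741 community; plasmids pH-mRuby2, pL-mWasabi, pU-eCFP, pM-TagRFP657) was grown 24 h in minimal SM medium with each Selleck FDA-approved drug at 10 µM in 384-well plates. Cells were fixed and imaged by high-content confocal microscopy. For each auxotrophic subpopulation (and the prototroph), a z-score gives the deviation from the DMSO vehicle-control population median.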

SMILES	z-score of subpopulation abundance
COC(=O)C1=C(C)NC(C)=C(C(=O)OCC(C)C)C1c1ccccc1[N+](=O)[O-] (stereo not given) [Nisoldipine]	0.97
CO[C@@H]1[C@H](OC(=O)/C=C/C=C/C=C/C=C/C(=O)O)CC[C@]2(CO2)[C@H]1[C@@]1(C)O[C@@H]1CC=C(C)C [Fumagillin]	1.85
Clc1ccc(C(Cn2ccnc2)OCc2ccsc2Cl)c(Cl)c1 (stereo not given) [Tioconazole]	3.87
Nc1nc2[nH]cc(CCc3ccc(C(=O)N[C@@H](CCC(=O)O)C(=O)O)cc3)c2c(=O)[nH]1 [Pemetrexed]	-4.62
CC1(C)S[C@@H]2[C@H](NC(=O)[C@H](NC(=O)N3CCNC3=O)c3ccccc3)C(=O)N2[C@H]1C(=O)O [Azlocillin sodium salt]	-0.15
CC1(C)CC[C@]2(C(=O)O)CC[C@]3(C)C(=CC[C@@H]4[C@@]5(C)CC[C@H](O)C(C)(C)[C@@H]5CC[C@]43C)[C@@H]2C1 [Oleanolic Acid]	1.05
COc1ccc(CC2c3cc(OC)c(OC)cc3CC[N+]2(C)CCC(=O)OCCCCCOC(=O)CC[N+]2(C)CCc3cc(OC)c(OC)cc3C2Cc2ccc(OC)c(OC)c2)cc1OC (stereo not given) [Atracurium Besylate]	0.41
CCn1cc(C(=O)O)c(=O)c2cnc(N3CCNCC3)nc21 [Pipemidic acid]	0.81
CC[N+](CC)(CC)CCOc1cccc(OCC[N+](CC)(CC)CC)c1OCC[N+](CC)(CC)CC [Gallamine Triethiodide]	-0.01
c1ccc(C2CN3CCSC3=N2)cc1 (stereo not given) [Tetramisole HCl]	-0.54
CN1CCN2c3ncccc3Cc3ccccc3C2C1 (stereo not given) [Mirtazapine]	-0.07
CCOC(=O)c1ccc(N)cc1 [Benzocaine]	0.67
CC[C@H]1OC(=O)C[C@@H](O)[C@H](C)[C@@H](O[C@@H]2O[C@H](C)[C@@H](O)[C@H](N(C)C)[C@H]2O)[C@@H](CCN2C[C@H](C)C[C@H](C)C2)C[C@@H](C)C(=O)/C=C/C(C)=C/[C@@H]1CO[C@@H]1O[C@H](C)[C@@H](O)[C@@H](OC)[C@H]1OC [Tilmicosin phosphate]	-0.03
N#Cc1ccc2[nH]cc(CCCCN3CCN(c4ccc5oc(C(N)=O)cc5c4)CC3)c2c1 [Vilazodone]	-0.16
COC(=O)C1=C(C)NC(C)=C(C(=O)OC2CCCN(Cc3ccccc3)C2)C1c1cccc([N+](=O)[O-])c1 (stereo not given) [Benidipine HCl]	0.86
COc1cccc2c1C(=O)c1c(O)c3c(c(O)c1C2=O)C[C@@](O)(C(C)=O)C[C@@H]3O[C@H]1C[C@H](N)[C@H](O)[C@H](C)O1 [Daunorubicin HCl]	-3.07
NCC[C@H](O)C(=O)N[C@@H]1C[C@H](N)[C@@H](O[C@H]2O[C@H](CN)[C@@H](O)[C@H](O)[C@H]2O)[C@H](O)[C@H]1O[C@H]1O[C@H](CO)[C@@H](O)[C@H](N)[C@H]1O [Amikacin disulfate]	-1.21
CN1CCN(CCCN2c3ccccc3Sc3ccc(C(F)(F)F)cc32)CC1 [Trifluoperazine 2HCl]	0.33
COc1ccc(C2CNC(=O)C2)cc1OC1CCCC1 (stereo not given) [Rolipram]	-0.73
O=C(O[C@@H]1C[C@@H]2C[C@H]3C[C@H](C1)N2CC3=O)c1c[nH]c2ccccc12 [Dolasetron Mesylate]	1.09

SMILES	z-score of subpopulation abundance
C[C@@H](O)[C@H]1C(=O)N2C(C(=O)OCOC(=O)C(C)(C)C)=C(SC3CN(C4=NCCS4)C3)[C@H](C)[C@H]12 [Tebipenem Pivoxil]	-0.9
CC[C@H]1OC(=O)C[C@@H](O)[C@H](C)[C@@H](O[C@@H]2O[C@H](C)[C@@H](O)[C@H](N(C)C)[C@H]2O)[C@@H](CCN2C[C@H](C)C[C@H](C)C2)C[C@@H](C)C(=O)/C=C/C(C)=C/[C@@H]1CO[C@@H]1O[C@H](C)[C@@H](O)[C@@H](OC)[C@H]1OC [Tilmicosin]	0.93
NC(=O)N1c2ccccc2CC(=O)c2ccccc21 [Oxcarbazepine]	0
C#C[C@]1(O)CC[C@H]2[C@@H]3CCC4=CC(=O)CC[C@@H]4[C@H]3C(=C)C[C@@]21CC [Etonogestrel]	-1.24
O=C1CN(/N=C/c2ccc([N+](=O)[O-])o2)C(=O)N1 [Nitrofurantoin]	-0.67
Cc1[nH]c(=O)c(C#N)cc1-c1ccncc1 [Milrinone]	-0.67
CC(=O)[C@H]1CC[C@H]2[C@@H]3CCC4=CC(=O)CC[C@]4(C)[C@H]3CC[C@]12C [Progesterone]	-0.71
N[C@@H]1CONC1=O [D-Cycloserine]	-0.26
CO/N=C(\C(=O)N[C@@H]1C(=O)N2C(C(=O)O)=C(Cn3ccc(=N)n3CCO)CS[C@H]12)c1csc(N)n1 [Cefoselis Sulfate]	-0.32
CC1(C)S[C@@H]2[C@H](NC(=O)[C@H](C(=O)O)c3ccsc3)C(=O)N2[C@H]1C(=O)O [Ticarcillin sodium]	0.42
Cc1ccc(Sc2ccccc2N2CCNCC2)c(C)c1 [Vortioxetine]	-0.01
C[C@@H]1[C@H](O)[C@@H](C)/C=C/C=C/C=C/C=C/C=C/C=C/C=C/[C@H](O[C@@H]2O[C@H](C)[C@@H](O)[C@H](N)[C@@H]2O)C[C@@H]2O[C@](O)(C[C@@H](O)C[C@@H](O)[C@H](O)CC[C@@H](O)C[C@@H](O)CC(=O)O[C@H]1C)C[C@H](O)[C@H]2C(=O)O [Amphotericin B]	0.42
CC/C(=C(\c1ccccc1)c1ccc(OCCN(C)C)cc1)c1ccccc1 [Tamoxifen]	0.93
CN(C)CC(c1ccc(O)cc1)C1(O)CCCCC1 (stereo not given) [Desvenlafaxine]	-1.06
NC(=O)c1ncn([C@@H]2O[C@H](CO)[C@@H](O)[C@H]2O)n1 [Ribavirin]	-0.41
COc1ccc2[nH]c([S@@+]([O-])Cc3ncc(C)c(OC)c3C)nc2c1 [NEXIUM (esomeprazole magnesium)]	0.8
O=C1Nc2ccccc2C1=O [Isatin]	-0.24
Oc1cccc(O)c1 [Resorcinol]	-0.29
CN(C)CCc1c[nH]c2ccc(CS(=O)(=O)N3CCCC3)cc12 [Almotriptan Malate]	-1.15
CCN1CCN(c2cc3c(cc2F)c(=O)c(C(=O)O)cn3C2CC2)CC1 [Enrofloxacin]	-0.25
